Reference: the supplement of paper PMC6555819

Key:
Test in all cases: PBM binding z-score (relative to random genomic background probes); higher = stronger binding; sequences stand for … in GC…GCGATTGACAGCGTAGAATGAAGG
[1] = tested on: LXRa homodimer (NR concentration 270 nM)
Method in brief: (§1)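 The probes on custom Agilent 4×180K protein-binding microarrays were double-stranded, with 34-nt variable regions bearing direct-repeat seeds, single-nucleotide variants, half-site ablations and random human genomic background sequences. Incubation lasted 1 h with ligand-free nuclear receptor dimers in PBS pH 7.4, 2% milk, 0.02% Triton X-100, 1 mM DTT, 0.2 mg/mL BSA and 0.4 mg/ml salmon testes DNA. Antibodies against each partner (one per run) detected bound dimers, and fluorescence scans were regression-normalized. Binding z-scores take the random background probes as reference.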

[2] = tested on: LXRb homodimer (NR concentration 270 nM)
Method in brief: as §1

[3] = tested on: PPARg:RXRa (NR concentration 180 nM, RXRa partner concentration 90 nM)
Method in brief: as §1

[4] = tested on: PPARg:RXRa 270nM:90nM, anti-RXR (NR concentration 270 nM, RXRa partner concentration 90 nM)
Method in brief: as §1

[5] = tested on: PPARg:RXRa 30nM:10nM, anti-RXR (NR concentration 30 nM, RXRa partner concentration 10 nM)
Method in brief: as §1

[6] = tested on: PPARg:RXRa 90nM:30nM, anti-RXR (NR concentration 90 nM, RXRa partner concentration 30 nM)
Method in brief: as §1

[7] = tested on: PPARg:RXRa DBDmut IVT, anti-RXR (DBD mutation: RXRa K156A/R161A, NR concentration 270 nM, RXRa partner concentration 90 nM)
Method in brief: as §1

[8] = tested on: PPARg:RXRa IVT, anti-PPARg (NR concentration 270 nM, RXRa partner concentration 90 nM)
Method in brief: as §1

[9] = tested on: PPARg DBDmut:RXRa IVT, anti-PPARg (DBD mutation: PPARg1 K132A/R137A, NR concentration 270 nM, RXRa partner concentration 90 nM)
Method in brief: as §1

[10] = tested on: PPARg DBDmut IVT, anti-PPARg (DBD mutation: PPARg1 K132A/R137A, NR concentration 270 nM)
Method in brief: as §1

[11] = tested on: PPARg homodimer (NR concentration 180 nM)
Method in brief: as §1

[12] = tested on: PXR:RXRa (NR concentration 270 nM, RXRa partner concentration 90 nM)
Method in brief: as §1

[13] = tested on: PXR homodimer (NR concentration 270 nM)
Method in brief: as §1

[14] = tested on: RARa:RXR (NR concentration 270 nM, RXRa partner concentration 90 nM)
Method in brief: as §1

[15] = tested on: RARa homodimer (NR concentration 270 nM)
Method in brief: as §1

[16] = tested on: RARb homodimer (NR concentration 270 nM)
Method in brief: as §1

[17] = tested on: LXRa:RXRa (NR concentration 270 nM, RXRa partner concentration 90 nM)
Method in brief: as §1

[18] = tested on: RARb:RXRa (NR concentration 270 nM, RXRa partner concentration 90 nM)
Method in brief: as §1

[19] = tested on: PPARa:RXRa (NR concentration 270 nM, RXRa partner concentration 90 nM)
Method in brief: as §1

Row | Sequence | PBM binding z-score [1] | PBM binding z-score [2] | PBM binding z-score [3] | PBM binding z-score [4] | PBM binding z-score [5] | PBM binding z-score [6] | PBM binding z-score [7] | PBM binding z-score [8] | PBM binding z-score [9] | PBM binding z-score [10] | PBM binding z-score [11] | PBM binding z-score [12] | PBM binding z-score [13] | PBM binding z-score [14] | PBM binding z-score [15] | PBM binding z-score [16] | PBM binding z-score [17] | PBM binding z-score [18] | PBM binding z-score [19]
1 | CAAAATAGGTCACAGAGGTCAAAGTCCGTGCGTA | 7.45 | 2.61 | 9.92 | 8.39 | 6.56 | 8.55 | 7.62 | 8.25 | 1.92 | 1.23 | 4.67 | 6.99 | 10.7 | 7.81 | 1.88 | 5.93 | – | – | –
2 | CGAACAAGGTCACCAGGACAGTGAAGAGGTTGGA | 0.443 | 0.736 | 7.8 | 7.38 | 3.87 | 6.13 | 5.38 | 6.18 | – | 1.95 | 4.85 | 4.68 | 1.1 | 5.71 | 3.06 | 4.07 | 5.26 | 5.3 | –
3 | CGTCCAAGGTCACAGAGGTCAGTGAATGCCGAGT | 5.07 | 1.08 | 7.01 | 6.54 | 3.38 | 5.63 | 4.6 | 5.63 | 1.12 | 0.337 | 3.92 | – | 12.2 | 6.75 | 2.06 | 5.82 | 6.12 | – | –
4 | CGTCAAAGGTCAAGGTAACGTAACAGAAAGCAGC | 2.47 | 2.82 | 9.12 | 8.51 | 6.2 | 8.31 | 4.8 | 6.15 | 3.88 | 3.1 | 4.75 | 5.33 | 0.602 | 6.56 | 2.85 | 5.16 | – | – | –
5 | CGTCCAAGGACAATGCTAGGTCAGTGAAAGCATT | 0.593 | -0.885 | – | -0.429 | -0.602 | -0.31 | 0.442 | 0.25 | -1.55 | -0.865 | 0.328 | 0.242 | 0.0712 | 0.502 | -0.127 | 2.48 | 0.187 | 2.03 | –
6 | CGTCAAAGGTCAGCAGGTCAGTGAAAGCGACGTG | 2.22 | 1.28 | 8.46 | 7.84 | 4.46 | 7.02 | 4.94 | 5.73 | 1.7 | 1.47 | 7.06 | 5.39 | 0.608 | – | 4.86 | 5.42 | 6.48 | – | –
7 | CGAACGAGGTCATCCAGGACAGTGAATACATTGA | 1.53 | 1.78 | 7.79 | 7.07 | 3.9 | 6.1 | 5.37 | 6.11 | 3.53 | 2.68 | 4.36 | – | 9.68 | 6.05 | 1.86 | 4.1 | 6.03 | 5.11 | –
8 | CGTCCAAGGTCACGGTCAGTGAAAGAGACTCGAA | 0.892 | 0.155 | 7.75 | 7.26 | 4.16 | 6.37 | 4.83 | 5.66 | 1.95 | 0.958 | 4.68 | 4.93 | 0.843 | 6.25 | 2.14 | 4.71 | 6.12 | – | –
9 | CTATGTAGGTTAAGGGAGTCATTCAGTTTGAAAG | -0.134 | – | 4.76 | 4.4 | 1.9 | 3.53 | 6.9 | 6.74 | – | – | 0.863 | – | 0.389 | 0.462 | 0.236 | 0.609 | 0.682 | 0.814 | 3.21
10 | CCTTACGGGTCACGAGGTCATAGCACGACGAGCG | 2.73 | 0.62 | 8.56 | 7.55 | 4.61 | 6.67 | 4.66 | 6.02 | 2.06 | 1.59 | 5.34 | – | 2.24 | – | 2.17 | 4.95 | 5.89 | 5.23 | –
11 | CAAAATAGGTCACGAAAGGTCAAAGTCGAATGAC | 8.09 | 3.59 | 10.4 | 8.59 | 7.39 | 8.59 | 7.95 | 8.54 | 5.84 | 4.87 | 10.7 | – | 3.21 | – | 7.69 | 5.79 | 8.64 | 6.03 | –
12 | CAAACTAGGTCACGAGAGGTCAAAGTCGAATGAC | 8.5 | 2.4 | 10.7 | 8.59 | 6.83 | 8.87 | 8.71 | 9.18 | 3.71 | 4.06 | 5.24 | – | 3.95 | 7.58 | 2.65 | 5.6 | 8.28 | 5.51 | –
13 | GCTTACAGGTCAAAGGTTATAGCATGAATAGAAT | 2.63 | 1.4 | 11.5 | 9.51 | 8.9 | 10.5 | 5.27 | 6.3 | 2.55 | 3.43 | 3.21 | 6.17 | 0.923 | 7.96 | 0.992 | 3.69 | – | 4.93 | 7.1
14 | CGTCAAAGTTCAACTAAGGTCACGTAAAGCACGC | 8.57 | 2.98 | 6.26 | 6.88 | 3.49 | 5.51 | 1.14 | 3.7 | 0.74 | 1.77 | 6.25 | – | 12.2 | – | 3.25 | 6.11 | – | – | 6.28
15 | CAAACTAGGTCAAGAGGTCAAAGTTCGCTTCCCG | 6.51 | 2.33 | – | 9.13 | 7.44 | 10.1 | 8.34 | 8.83 | 3.82 | 5.91 | 10.9 | – | 5.01 | – | 4.53 | 5.71 | 6.59 | 5.51 | –
16 | CGAACTAGGTCGCCAGGACAGTGAAGAGGTTGGA | -0.593 | -0.928 | 2.71 | 2.49 | 0.111 | 1.62 | 5.94 | 5.49 | – | -0.449 | -0.09 | -0.103 | -0.264 | 0.141 | -0.715 | 1.04 | 0.158 | 1.48 | –
17 | CGAACTAGGTCAAAGGACATTGAAAGGCGACGTA | 0.172 | -0.137 | 10.8 | 8.84 | 9.04 | 10.6 | 8.06 | 8.46 | – | 2.63 | 2.37 | 1.39 | 0.177 | 2.7 | 0.467 | 3.01 | 2.7 | 3.96 | –
